# Data: the GenesisPotency data set
# About 40 (8%) of roughly 500 compounds were called active.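 How the source made its calls: active means mean IC50 below 20 µM in each of the two panels, so potent in both; inactive means the rest.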 A selection follows.
# Molecular target: T1, Neuropilin-1, Homo sapiens (UniProt O14786)
# T1 sequence (whole entry): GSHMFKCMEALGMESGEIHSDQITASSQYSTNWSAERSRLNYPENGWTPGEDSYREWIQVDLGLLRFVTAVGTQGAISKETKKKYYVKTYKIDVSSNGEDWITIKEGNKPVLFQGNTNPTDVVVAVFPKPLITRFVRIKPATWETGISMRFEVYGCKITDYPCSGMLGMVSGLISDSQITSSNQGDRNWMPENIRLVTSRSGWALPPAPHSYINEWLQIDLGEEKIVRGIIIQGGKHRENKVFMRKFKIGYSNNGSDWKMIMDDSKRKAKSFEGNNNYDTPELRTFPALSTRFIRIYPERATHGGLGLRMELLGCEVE
# Assay: NRP-1 b1b2 CendR peptide binding inhibitors, dose response, biochemical, FP and AlphaScreen panel (AID 651650)
row,Compound,outcome
1,Cn1c(=O)c2[nH]c(COc3ccccc3)nc2n(C)c1=O,inactive
